Results on nine compounds are retold here after PubChem BioAssay (NCI).

This is part of a sample that, as a whole, favours compounds with a hit. Of some 83,000 tested, about 20% had one in any assay.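 48-hour exposure, single concentration, 96-well plates; percent growth endpoint where 0 means no net growth. Active: below 10.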 A number with no mark means an inactive call. The source made the active and inactive calls.

Assay in all cases: NCI-60 one-dose screen, 48 h (100 = growth as untreated, 0 = no growth, -100 = all killed)
In one experiment the test system is DU-145 prostate. Conditions: 10 µM unless noted.
The next experiment concerns K-562 leukemia. Conditions: 10 µM unless noted.
A further experiment concerns MALME-3M melanoma. Conditions: 10 µM unless noted.
A further experiment deals with RXF 393 renal. Conditions: 10 µM unless noted.
The subject of a further experiment is SF-268 CNS. Conditions: 10 µM unless noted.
Another experiment concerns SF-295 CNS. As to conditions: 10 µM unless noted.
A further experiment deals with SF-539 CNS. As to conditions: 10 µM unless noted.
Another experiment deals with UACC-257 melanoma. Conditions: 10 µM unless noted.
Another experiment relates to M14 melanoma. Conditions: 10 µM unless noted.
A further experiment concerns HCT-15 colon. Conditions: 10 µM unless noted.
A further experiment deals with HT29 colon. As to conditions: 10 µM unless noted.
The test system of a further experiment is SNB-19 CNS. Conditions: 10 µM unless noted.
The subject of a further experiment is U251 CNS. Conditions: 10 µM unless noted.
For the next experiment, the system named is PC-3 prostate. As to conditions: 10 µM unless noted.
In another experiment the test system is SK-MEL-5 melanoma. As to conditions: 10 µM unless noted.
The subject of another experiment is UACC-62 melanoma. Conditions: 10 µM unless noted.
Another experiment concerns SK-MEL-28 melanoma. As to conditions: 10 µM unless noted.
The subject of the next experiment is SNB-75 CNS. Conditions: 10 µM unless noted.
Another experiment has as its system MDA-MB-231 breast. As to conditions: 10 µM unless noted.
Another experiment relates to LOX IMVI melanoma. As to conditions: 10 µM.

Turning to `CSc1ccc(NC(=O)c2ccc3nnn(/C(C#N)=C/c4ccccn4)c3c2)cc1`, the growth in the experiment with DU-145 prostate is -97.9% (active); in the experiment on K-562 leukemia it was -5.65% (active); in the experiment on MALME-3M melanoma, -94.6% (active); in the experiment on RXF 393 renal, -98.6% (active); in the experiment with SF-268 CNS, -3.01% (active); in the experiment on SF-295 CNS, -73.3% (active). In addition, the growth was -99.3% (active) in the experiment with SF-539 CNS; -76.9% (active) with UACC-257 melanoma; -89.7% (active) with M14 melanoma; -66.3% (active) in the experiment with HCT-15 colon; -89.2% (active) with HT29 colon; -73.1% (active) with SNB-19 CNS. The growth with U251 CNS was -81.6% (active); in the experiment on PC-3 prostate, -20.1% (active); in the experiment with SK-MEL-5 melanoma it was -99.7% (active); in the experiment with UACC-62 melanoma it was -65.9% (active); in the experiment on SK-MEL-28 melanoma, -72.6% (active).

Turning to `CC(=O)Nc1ccc(-c2cn(-c3cccc(C(=O)Nc4ccc(N5CCN(C)CC5)cc4)c3)nn2)cn1`, the growth in the experiment on DU-145 prostate was 83.4%; in the experiment with K-562 leukemia, 31.5%; in the experiment with MALME-3M melanoma, 72%; in the experiment with RXF 393 renal, 97%; in the experiment with SF-268 CNS it was 88.7%; in the experiment on SF-295 CNS, 58.6%. The growth with SF-539 CNS is 68.6%; in the experiment with UACC-257 melanoma, 100%; in the experiment on M14 melanoma, 87%; with HCT-15 colon, 91.5%; with HT29 colon it was 6.82% (active); in the experiment with SNB-19 CNS it was 49.4%. In addition, the growth with U251 CNS is 50.8%; in the experiment on PC-3 prostate, 72.2%; in the experiment on SK-MEL-5 melanoma, 87.8%; with UACC-62 melanoma, 114%; in the experiment with SK-MEL-28 melanoma, 101%.

On to `CNC(=O)c1cc(Oc2ccc3nc(NC(=O)Nc4cccc(OC(F)(F)F)c4)sc3c2)ccn1`, for which the growth with DU-145 prostate was 36.8%; in the experiment on K-562 leukemia, 47.1%; in the experiment with MALME-3M melanoma, -25.2% (active); in the experiment on RXF 393 renal it was -40.1% (active); with SF-268 CNS, 11.8%; with SF-295 CNS, -18.9% (active). Further, the growth is -57.8% (active) in the experiment with SF-539 CNS; 47.9% with UACC-257 melanoma; 44.8% with M14 melanoma; 51.1% with HCT-15 colon; 25% with HT29 colon; 6.6% (active) in the experiment with SNB-75 CNS. The growth with SNB-19 CNS is -46.6% (active); in the experiment on U251 CNS, 2.42% (active); in the experiment with PC-3 prostate, 4.97% (active); in the experiment on SK-MEL-5 melanoma, 53.7%; with UACC-62 melanoma, -4.81% (active); in the experiment on SK-MEL-28 melanoma, 31.9%.

As to `O=C(O)c1ccc(-c2ccc(/C=N/NC(=O)c3[nH]c4ccc(Br)cc4c3-c3ccccc3)s2)cc1`, the growth with DU-145 prostate is 28.2%; in the experiment with K-562 leukemia it was 22.5%; in the experiment on MALME-3M melanoma it was -8.14% (active); in the experiment with RXF 393 renal, -24.4% (active); in the experiment with SF-268 CNS it was 21.1%; in the experiment with SF-295 CNS, -11.9% (active). Besides, the growth with SF-539 CNS is 1.96% (active); in the experiment with UACC-257 melanoma, 44.3%; in the experiment on M14 melanoma it was 28.2%; with HCT-15 colon, -34.6% (active); with HT29 colon it was -7.12% (active); with SNB-75 CNS, -11.3% (active). Further, the growth in the experiment with SNB-19 CNS is 14.4%; with U251 CNS, 14.5%; with PC-3 prostate it was 18.7%; with SK-MEL-5 melanoma, -49.6% (active); in the experiment on UACC-62 melanoma, -51.9% (active); in the experiment on SK-MEL-28 melanoma, 11.9%.

`N#Cc1c(-c2cccc(O)c2O)cc(-c2ccc3ccccc3c2)[nH]c1=O`: the growth was 57% in the experiment on DU-145 prostate; 67.1% in the experiment with K-562 leukemia; 59.1% in the experiment with MALME-3M melanoma; 39.3% in the experiment with RXF 393 renal; 58.6% with SF-268 CNS; 83.6% in the experiment on SF-295 CNS. Further, the growth with SF-539 CNS is 28.8%; in the experiment with UACC-257 melanoma, 99.9%; in the experiment on M14 melanoma it was 65.1%; in the experiment on HCT-15 colon, 52.8%; with SNB-75 CNS it was -6.63% (active); in the experiment with SNB-19 CNS it was 41.1%. In addition, the growth in the experiment on U251 CNS was 40.2%; in the experiment with PC-3 prostate, 67.5%; in the experiment with SK-MEL-5 melanoma, 45.9%; in the experiment on UACC-62 melanoma, 77.5%; with SK-MEL-28 melanoma it was 45.7%.

Turning to `CSc1ccccc1NC(=O)c1ccc2nn(/C(C#N)=C/c3ccccn3)nc2c1`, the growth with DU-145 prostate was -99.5% (active); in the experiment on K-562 leukemia it was -10.1% (active); in the experiment on MALME-3M melanoma, -89% (active); with RXF 393 renal, -95.8% (active); with SF-268 CNS it was 14.6%; in the experiment with SF-295 CNS, -21.9% (active). Moreover, the growth in the experiment on SF-539 CNS was -93.1% (active); in the experiment on UACC-257 melanoma, -91% (active); in the experiment with M14 melanoma, -88.1% (active); with HCT-15 colon, -62.8% (active); with HT29 colon, -91.9% (active); in the experiment on SNB-19 CNS, 12.3%. The growth was -81.6% (active) with U251 CNS; -57.7% (active) in the experiment with PC-3 prostate; -88.8% (active) in the experiment on SK-MEL-5 melanoma; -89.6% (active) in the experiment with UACC-62 melanoma; -91.4% (active) in the experiment on SK-MEL-28 melanoma.

For `COc1ccc(C(=O)/C=C/c2cc3c(cc2Br)OCO3)cc1S(N)(=O)=O`, the growth in the experiment on DU-145 prostate is -0.788% (active); with MALME-3M melanoma, 23.8%; with MDA-MB-231 breast, 23.7%; with RXF 393 renal, -58.2% (active); in the experiment with SF-268 CNS, 18.1%; in the experiment with SF-295 CNS, -22.8% (active). Further, the growth is -89.2% (active) in the experiment with SF-539 CNS; 63.6% in the experiment with UACC-257 melanoma; -71.2% (active) in the experiment on M14 melanoma; -40.4% (active) with HCT-15 colon; 0.446% (active) with HT29 colon; 2.3% (active) in the experiment with SNB-75 CNS. In addition, the growth was 6.32% (active) with SNB-19 CNS; -95.1% (active) in the experiment with U251 CNS; 2.21% (active) in the experiment on PC-3 prostate; 39.2% in the experiment with UACC-62 melanoma; -85.5% (active) in the experiment with LOX IMVI melanoma.

With `CSc1ccc(C(=O)Nc2ccc3nnn(/C(C#N)=C/c4ccccn4)c3c2)cc1`, the growth in the experiment with DU-145 prostate was -40.3% (active); with K-562 leukemia, -9.85% (active); with MALME-3M melanoma, -59.3% (active); in the experiment on RXF 393 renal, -95.5% (active); with SF-268 CNS, 30.5%; in the experiment on SF-295 CNS, 34.8%. For the same compound, the growth in the experiment on SF-539 CNS was -92% (active); in the experiment with UACC-257 melanoma, -38.9% (active); in the experiment with M14 melanoma, -73.2% (active); in the experiment with HCT-15 colon, -41.8% (active); with HT29 colon, -86.6% (active); with SNB-19 CNS, -3.44% (active). The growth with U251 CNS was -78.2% (active); with PC-3 prostate, 7.72% (active); in the experiment with SK-MEL-5 melanoma, -57.2% (active); in the experiment with UACC-62 melanoma, -51.3% (active); in the experiment on SK-MEL-28 melanoma, -50.2% (active).

As to `CC1=C(C(=O)OCc2ccccc2)C(c2c(O)cc(O)cc2O)n2c(nc3ccccc32)N1` (stereo not given), the growth is 82.3% in the experiment on DU-145 prostate; 17.4% with K-562 leukemia; 52.7% in the experiment with MALME-3M melanoma; 25.5% in the experiment with RXF 393 renal; 52.7% in the experiment with SF-268 CNS; 25.4% in the experiment with SF-295 CNS. Also, the growth is 16.8% with SF-539 CNS; 47.9% in the experiment with UACC-257 melanoma; 41.7% in the experiment with M14 melanoma; 39% in the experiment with HCT-15 colon; 13% in the experiment on SNB-75 CNS; 59.7% in the experiment with SNB-19 CNS. Moreover, the growth is 42.7% with U251 CNS; 49.2% with PC-3 prostate; 53% with SK-MEL-5 melanoma; 14.7% with UACC-62 melanoma; 60.2% in the experiment with SK-MEL-28 melanoma.
